Screening data from PubChem.
IL-1B inflam inh – inflammasome signaling inhibition, IL-1 beta readout. 4.7% of 360,000 active. activity change, % at 57.5 µM. AID 743279. THP-1 LPS/ATP IL-1B secretion, AlphaLISA, 16 h; stronger effect = lower value; in the data active = activity change below about -50%; inconclusive = mostly about -30% to -49%
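Secreted IL-1B measured by AlphaLISA bead assay after 16 h compound exposure of THP-1 cells; compounds (final up to 57.5 uM) added 1 h before LPS (250 ng/mL) and ATP (1.25 mM) stimulation; lower signal means less secretion.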
uPA generation – blocks generation of uPA at the cell surface; cell surface uPA generation assay, qHTS; Potency, µM (highest dose often 38.3 µM), for inactives: top-dose activity change, negative = inhibition, hits mostly inhibitors; AID 540303; 0.31% of 330,000 active; active = well fitted inhibition curve with a large enough effect; inconclusive = small, poorly fitted or top-dose-only effect; inactive = no such curve, though single readings can be large or run the other way; tested in mouse RAW 264.7 cells; note: potency is the fitted concentration of half-maximal effect; nearly all actives have a fitted effect of over 55% in size
HT1080 IDH1KD tx – HT-1080 IDH1 knockdown cell toxicity (counter line); HT-1080 IDH1 knockdown viability, ATP luminescence, 48 h; Potency, µM (titrated, usually from 46.1 µM), without a hit: top-dose activity, negative = toxicity, most hits filed as cytotoxic; 2% of 360,000 active; AID 686971;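 note: potency is the fitted concentration of half-maximal effect; 0% = DMSO wells and -100% = cell-free medium wells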
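In this qHTS, HT-1080 cells depleted of IDH1 are exposed for 48 h at 37 °C to compound titrations. Toxicity is scored from CellTiter-Glo luminescence, with DMSO as full viability and medium alone as none.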
DT40 TDP1 no CPT – qHTS for Inhibitors of human tyrosyl-DNA phosphodiesterase 1 (TDP1): qHTS in cells in absence of CPT | DT40 Tdp1-/- hTDP1 cells, no CPT, ATP luminescence, 48 h | Potency, µM (titrated, usually from 46.2 µM), inactives show at the top dose activity change, negative = growth inhibition, actives largely listed as inhibitors | 15% of 420,000 active; note: potency is the fitted concentration of half-maximal effect; nearly all actives have a fitted effect of over 55% in size
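Readout: luminescence from CellTiter-Glo after 30 min in the dark at RT. Cells: DT40 Tdp1-/- with stable hTDP1, 400/well. Exposure: compounds alone, ≥48 hr, 37 °C.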
HT1080-NT tox – kills 2HG-producing HT-1080-NT fibrosarcoma cells; Potency, µM (highest dose often 46.1 µM), for the others: top-dose activity, negative = less viability, usual class: cytotoxic; HT-1080-NT fibrosarcoma viability, CellTiter-Glo ATP luminescence, 48 h; 1.6% of 360,000 active;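 note: NT is the 2HG producing partner of a matched IDH1 knockdown line; potency is the fitted concentration of half-maximal effect; 0% = DMSO-treated cells and -100% = media-only wells without cells; nearly all actives have a fitted effect of over 55% in size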
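750 cells/well, RPMI + 5% FBS; 2 h settle, compound pin-transfer, 48 h at 37 degrees C. CellTiter-Glo 10 min RT, luminescence. Normalized to DMSO and media-only wells.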
TDP1 cell CPT – growth inhibition of DT40 Tdp1-/-;hTDP1 cells with camptothecin (screen for TDP1 inhibitors). Potency, µM (titrated, usually from 46.2 µM), inactives show top-dose activity change, negative = growth inhibition, hits mostly inhibitors. 12% of 420,000 active. chicken DT40 Tdp1-/-;hTDP1 cells + 20 nM CPT, ATP luminescence, 48 h. AID 686979; note: potency is the fitted concentration of half-maximal effect; nearly all actives have a fitted effect of over 55% in size
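Chicken DT40 Tdp1-/- cells stably complemented with human TDP1 were seeded at 400 cells/well in medium containing 20 nM camptothecin, exposed to pin-transferred compounds, and grown at 37 °C for at least 48 hr. Viability was read as ATP luminescence.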
Starred values were filed as active, the others as inactive; u = inconclusive; x = no result given; [ ] = remark or other dose. An excerpt weighted towards active compounds, which were near 19% of everything screened. Unless noted, calls come from the whole dose curve; as a rule, active = well fitted curve in the direction sought with a large enough effect; inconclusive = small, poorly fitted or top-dose-only effect, or another doubt; inactive = no such curve, though single readings can be large; an effect the other way counts as inactive or inconclusive. Unless noted, % is set by controls: 0 for no effect and ±100 for the full control effect.

SMILES	IL-1B inflam inh	uPA generation	HT1080 IDH1KD tx	DT40 TDP1 no CPT	HT1080-NT tox	TDP1 cell CPT
CCOc1cc(/C=C2/SC(=Nc3ccccc3)N(Cc3cccnc3)C2=O)ccc1OCC#N	-7.5	-1.5%	u	23.1µM*	-16.5%	16.4µM*
CCC(CO)Oc1cc(NCc2ccc(C)cc2)c2ncn(C(C)C)c2c1 (configuration not stated)	0.0	-1.5%	-1.1%	u	-10.7%	u
CCN(CC)S(=O)(=O)c1ccc(N2CCOCC2)c(NC(=O)C23CC4CC(CC(Cl)(C4)C2)C3)c1	3.5	-9.3%	-2.3%	23.1µM*	0.8%	u
Cc1cnc(C(=O)NC2CC(C)(C)Cc3c2cnn3-c2cccc(F)c2)cn1 (configuration not stated)	-1.5	-2.4%	-5.2%	u	1.5%	u
COc1cc(NC(=O)c2cc3nc(-c4ccc(C)cc4)cc(C(F)(F)F)n3n2)cc(OC)c1OC	x	x	x	7.31µM*	x	u
COc1ccc(OC)c(CCNC(=O)Cn2nc(C)c3c(C)n(-c4ccc(C)cc4)nc3c2=O)c1	-67.2*	-12.9%	-1.7%	14.6µM*	-16.9%	-15.6%
C[C@@H]1CCC2C(C)(C)C3CC21CC[C@@]3(C)O (some centres not stated)	x	x	x	-4.2%[9.04 µM]	x	-1.5%[9.04 µM]
CCC(C)NC(=O)CCC(=O)Nc1ccc2nc(N3CC(C)CC(C)C3)cc(C)c2c1 (configuration not stated)	-58.7*	-1.1%	-7.8%	16.4µM*	0.0%	-16.6%
COc1ccc(CCNC(=O)CCCn2c(=O)c3ccccc3n(CC(=O)Nc3ccccc3C)c2=O)cc1OC	x	x	x	-14.4%	x	-4.7%
Cc1cccc2c(SCC(N)=O)nc(-c3ccccc3)nc12	-5.3	3.8%	8.7%	-18.4%	12.7%	2.2%
OCCNCC12CC3CC(CC(C3)C1)C2	9.8	-5.0%	25.2%	-2.9%	6.3%	-4.8%
CCN(CC)S(=O)(=O)c1ccc(N2CCOCC2)c(NC(=O)CC(C)(C)C)c1	15.3	-2.2%	6.4%	12.8%	-0.5%	-8.5%
CC(C)N(C)c1ncnc2c1ncn2[C@H]1CN(Cc2ccc3c(c2)OCO3)C[C@@H](CO)O1	-22.6	x	8.4%	u	0.3%	-14.3%
CCC(COC)NCc1cn(-c2ccc(OC)cc2)nc1-c1cccc(F)c1 (configuration not stated)	-82.2*	-5.3%	u	23.1µM*	u	16.4µM*
COc1ccc(NC(=O)N2CCCCCC2)cc1	-5.4	0.9%	24.1%	-3.2%	23.9%	15.4%
Clc1ccc2c(NCc3ccco3)ncnc2c1	19.1	-12.2%	-15.7%	13µM*	-12.2%	14.6µM*
CCc1ccc(NS(=O)(=O)c2c(C)nc3sc(CC)nn3c2=O)cc1	19.1	3.5%	0.7%	13µM*	8.8%	u
CCC1CN(CCNC(=O)c2ccc3c(c2)OCO3)Cc2cc(OC)ccc2O1 (configuration not stated)	x	x	x	u	x	-4.5%[9.04 µM]
CSc1cccc(NC(=O)c2sc3nc4n(c(=O)c3c2C)CCC4)c1	u	-5.6%	-1.5%	-11.2%	14.2%	u
CCOc1ccc(-c2cn(-c3ccccc3OC)c(=S)[nH]2)cc1	20.1	-16.4%	25.9µM*	18.4µM*	u	u
CCCN(CCC)C(=O)c1cc2c(=O)n3cccc(C)c3nc2n1C	x	x	x	23.1µM*	x	16.4µM*
Cc1cc(Nc2ccc(Cl)cc2C)nc(-n2nc(C)cc2C)n1	x	x	x	1.64µM*	x	5.17µM*
COc1cc(C)ccc1OC(C)C(=O)Nc1ccc(N2CCCCC2)cc1 (configuration not stated)	-15.7	4.4%	12.0%	13µM*	4.2%	u
CCCCCCCCCCC[C@@H](C[C@@H]1OC(=O)[C@H]1CCCCCC)OC(=O)[C@H](CC(C)C)NC=O	-17.4	10.4%	-16.3%	18.4µM*	7.5%	u
CCOC(=O)COc1cc(C)c(Cl)cc1C(=O)c1ccn2nc(-c3ccc(OC)cc3)cc2n1	x	x	x	13µM*	x	u
SMILES	IL-1B inflam inh	uPA generation	HT1080 IDH1KD tx	DT40 TDP1 no CPT	HT1080-NT tox	TDP1 cell CPT
Cc1cc(Cl)ccc1NC(=S)NCCC(c1ccccc1)c1ccccc1	-8.3	8.1%	u	15.8µM*	u	15.8µM*
Cc1cccc(C(=O)N[C@@H]2c3ccccc3C[C@@H]2O)n1	13.1	12.3%	6.9%	-23.5%	7.5%	1.5%
CC(SC1=NCCN1S(=O)(=O)c1ccccc1)c1ccccc1 (configuration not stated)	13.7	-5.6%	-1.0%	0.0%	12.4%	-18.4%
CCN(CC)CCN(C(=O)c1ccc2c(c1)CCCC2)c1nc2ccc(F)cc2s1	u	-0.3%	-21.0%	u	-22.1%	u
Cc1cc(=O)oc2c(C)c(OC(=O)c3ccco3)ccc12	-13.5	3.4%	4.8%	-20.9%	0.1%	-17.9%
COc1ccc(C)cc1NC(=O)NC1CCN(Cc2ccccc2)CC1	-19.6	x	4.8%	u	-2.1%	23.1µM*
COc1ccc(-c2cc(C(F)(F)F)n3nc(C(=O)N(C)Cc4ccccc4)cc3n2)cc1OC	-20.7	-2.6%	5.0%	u	-1.0%	16.4µM*
COC(=O)C1CCN(C(=O)c2ccc(OC)c(S(=O)(=O)N3CCCc4ccccc43)c2)CC1	4.8	-2.9%	-1.5%	u	0.9%	u
Cc1ccc(-c2noc(CCCC(=O)NC3CCCCC3)n2)cc1	12.2	x	-11.3%	13µM*	-14.4%	u
CCOc1ccc(CNC(=O)Cc2ccc(NC(=O)N3CCSc4ncccc43)cc2)cc1	x	x	x	16.4µM*	x	16.4µM*
CCc1ccc2c(c1)C(=O)CCC2	27.2	1.4%	2.5%	6.1%	0.9%	u
O=C1CCCc2cc3c(cc21)CC1(C3)Cc2cc3c(cc2C1)C(=O)CCC3	0.0	u	u	4.61µM*	u	3.66µM*
CN(C(=O)CC(=O)Nc1ccc(Cl)c(Cl)c1)c1ccccc1	-12.1	-3.0%	3.8%	-2.2%	-1.0%	-10.3%
CC[C@H](CO)Oc1cc(NCc2ccc(Cl)c(Cl)c2)c2ncn(C(C)C)c2c1	-19.8	u	-23.0%	u	u	16.4µM*
CC1(C)C(CSc2nc3ccccc3[nH]2)C1(Cl)Cl (configuration not stated)	u	7.1%	u	u	-28.7%	23.1µM*
Cc1ccc(C(=O)NC(=S)Nc2ccc(-c3cc4ccccc4oc3=O)cc2)c(C)c1	-1.5	0.2%	7.9%	23.1µM*	6.4%	u
